SENP7 inh: SENP7 protease inhibitors, primary screen, biochemical, luminescence, uHTS; recombinant SENP7, Z-RLRGG-aminoluciferin luminescence, 40 min; inhibition, % at 5 µM; 330,000 compounds, 1.5% hits; AID 434973, 2010;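 active = inhibition above about 50% at the single test dose, limit read from the data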
SENP8 block-1: human SENP8 protease inhibitors, primary screen, biochemical, fluorescence, Nedd8 protein substrate, uHTS; inhibition, % at 20 µM; Sentrin-specific protease 8 (Homo sapiens), Q96LD8; recombinant SENP8; 360,000 compounds, 0.64% hits; in the data active = inhibition mostly above about 40%, no sharp cut-off; inactive = mostly below about 27%
SENP8 block-2: SENP8 protease inhibitors, primary screen, biochemical, luminescence | inhibition, % at 10 µM | AID 2540, 2010 | purified SENP8, Z-RLRGG-aminoluciferin cleavage | 330,000 compounds, 1.2% hits; in the data active = inhibition above about 50%
SENP6 block: SENP6 protease inhibitors, primary screen, biochemical, luminescence, uHTS; Sentrin-specific protease 6 (Homo sapiens), Q9GZR1; Recombinant SENP6 catalytic domain, aminoluciferin luminescence; inhibition, % at 10 µM; 330,000 compounds, 1.8% hits; AID 2599, 2010;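 active = inhibition above about 50% at the single tested dose, limit read from the data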
Target sequence (Q9GZR1 628-1112 limits assumed): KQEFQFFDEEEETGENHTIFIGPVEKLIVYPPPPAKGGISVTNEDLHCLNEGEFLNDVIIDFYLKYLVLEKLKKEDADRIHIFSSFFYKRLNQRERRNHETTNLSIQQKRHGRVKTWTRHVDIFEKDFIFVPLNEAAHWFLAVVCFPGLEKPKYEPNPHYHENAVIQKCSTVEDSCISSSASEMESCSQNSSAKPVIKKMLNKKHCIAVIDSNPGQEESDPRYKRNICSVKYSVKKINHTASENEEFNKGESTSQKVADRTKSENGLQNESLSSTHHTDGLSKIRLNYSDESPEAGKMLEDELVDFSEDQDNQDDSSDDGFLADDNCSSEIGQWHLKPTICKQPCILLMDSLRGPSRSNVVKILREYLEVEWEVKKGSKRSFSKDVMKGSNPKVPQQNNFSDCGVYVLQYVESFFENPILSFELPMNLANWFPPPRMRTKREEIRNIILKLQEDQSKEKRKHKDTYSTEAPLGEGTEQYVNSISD
TRAIL sens C8: viability loss with TRAIL in NB7+C8 cells, primary screen, TRAIL sensitizer project, cell-based, ATPlite luminescence; AID 624354, 2012; inhibition (viability loss, TRAIL sensitization), % at 10 µM; 360,000 compounds, 1% hits;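 active = compounds causing at least 50% loss of cell viability in the single-dose screen, relative to plate controls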
PPC-1+TRAIL kill: compounds killing PPC-1 cancer cells with TRAIL present, primary screen, TRAIL potentiator project, ATPLite luminescence, uHTS; cell killing (% activity), % at 4 µM or 5 µM; 220,000 compounds, 0.41% hits; PPC-1 cells + TRAIL, ATPLite viability luminescence; AID 1443, 2008;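 active = cell killing above 50% in the first pass at 4 µM, then a duplicate retest at 5 µM averaging 50% or more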
A number is an active result; - = inactive; . = no result shown; ! = not active in a repeat. Rows were chosen to be rich in hits. Some 3% of all compounds tested hit in one or more screens of this group.

SMILES	SENP7 inh	SENP8 block-1	SENP8 block-2	SENP6 block	TRAIL sens C8	PPC-1+TRAIL kill
COc1ccccc1CNC(=O)CN1C(=O)NC(Cc2ccccc2)(c2ccccc2)C1=O (stereo unspecified)	-	-	-	-	-	.
CCN1CCN(Cc2ccc(NC(=O)c3cc(NC(=O)c4cncc(-c5ccc(C#N)cc5)c4)cc(OC)c3)cc2C(F)(F)F)CC1	-	-	-	-	94.0!	-
CC1(C)Cc2c(sc(NC(=O)COc3cccc4ccccc34)c2C#N)C(C)(C)N1	-	-	-	-	85	-
O=C1c2cccc(NCCNCCO)c2C(=O)c2cccc(NCCNCCO)c21	.	44	.	.	64	.
O=C(O)c1cc(NN=Nc2cccc([N+](=O)[O-])c2)cc([N+](=O)[O-])c1	-	-	57	77	-	-
C/C(=N\Nc1ccc(S(=O)(=O)Nc2ccc(Cl)cc2)cc1[N+](=O)[O-])c1ccc(N2CCOCC2)cc1	-	-	-	-	-	-
Nc1nonc1C(=O)N/N=C/c1ccc(-c2cccc(C(=O)O)c2)o1	-	.	-	58	.	-
CCc1n[n+](CC(=O)c2ccccc2)c(N)s1	.	-	.	.	58.9	64.9
Cc1ccc(-c2nc3c(Cl)cc(Cl)cc3c(=O)n2O)cc1	-	-	-	-	-	.
CCCCCCCCOC(=O)c1cc([N+](=O)[O-])c(Sc2ncnc3nc[nH]c23)c([N+](=O)[O-])c1	.	-	.	.	67	.
COc1ccccc1NC(=O)c1nc[nH]c1C(=O)Nc1ccccc1OC	-	-	-	-	-	-
COC(=O)CCC(=O)OC1(C)C(=O)C2=CN(CCN3CCOCC3)C(c3ccc(OC)cc3)=CC2=C(Br)C1=O (stereo unspecified)	-	.	-	52	.	-
CCNC(=O)CN1C(=O)NC(CCc2ccccc2)C1=O (stereo unspecified)	-	-	-	-	-	-
COc1ccc(OC)c(/C=N/NC(=O)C(=O)N2CCCCCC2)c1	-	-	-	-	-	.
O=C(Nc1cc(C(F)(F)F)cc(C(F)(F)F)c1)Nc1cnn(-c2ccc([N+](=O)[O-])cc2)c1C(F)(F)F	-	-	-	-	47	-
Cc1cc(NC(=O)C2CCCC2)nc2c1c(=O)oc1ccccc12	-	-	-	-	70.6	-
CN(C)CCCNS(=O)(=O)c1ccc(NC2CCCCCC2)c([N+](=O)[O-])c1	-	-	-	-	-	.
COC(=O)CSc1nc2cc(C)ccc2cc1C#N	-	-	-	-	56.0	-
Cc1ccc(C(=O)c2no[n+]([O-])c2C(=O)c2ccc(C)cc2)cc1	-	-	-	-	93.2	-
CCNc1ccc2noc3c2c1C(=O)c1ccccc1-3	-	42.0	-	-	-	-
C=CCOc1ccc(/C=C/C(C)=N\O)cc1	89	-	83	79	61	-
CN(C)c1ccc(NC(=O)CSc2nnc(-c3ccco3)c(-c3ccco3)n2)cc1	-	46	-	-	-	.
CC1=C(C(N)=O)C(c2ccccc2[N+](=O)[O-])n2ncnc2N1 (stereo unspecified)	-	-	-	-	-	.
COc1nsnc1NS(=O)(=O)c1ccc(NC(=S)NC(=O)c2ccncc2)cc1	-	-	-	-	-	-
Cc1ccc2sc(N(CCCN(C)C)C(=O)c3ccc(S(=O)(=O)N4CCc5ccccc5C4)cc3)nc2c1C	-	-	-	-	76	.
SMILES	SENP7 inh	SENP8 block-1	SENP8 block-2	SENP6 block	TRAIL sens C8	PPC-1+TRAIL kill
O=C(/C=C/c1cccc(F)c1)NCCCn1ccnc1	-	-	-	-	-	.
CCOC(=O)N1CCN(C(=O)c2nn(C)c3c2CSc2ccccc2-3)CC1	-	-	-	-	-	.
CCN1CCN(C(=O)CCc2nnc(CCc3ccc(OC)cc3)o2)[C@@H](C)C1=O	-	-	-	-	-	.
CN(CC(=O)Nc1ccccc1Cl)C(=O)C1CSC2(C)CCC(=O)N12 (stereo unspecified)	-	-	-	-	-	.
C=C1C(=O)C=C2CN(C(=O)c3ccccc3)[C@@](Cc3ccc(F)cc3)(C(=O)OC)[C@@H]12	-	-	-	-	73	-
CN1C(=O)/C(=C/c2cc(N=Nc3ccccc3)ccc2O)SC1=S	-	39	-	-	-	-
Cc1ccccc1-c1n[nH]nc1C1=CC(=O)CC(C)(C)C1	.	-	.	.	-	.
O=C(NCCCN1CCOCC1)c1ccccc1N1C(=O)[C@@H]2Cc3c([nH]c4ccccc34)C(c3cccc(Cl)c3)N2C1=O (stereo partly specified)	-	-	-	-	-	.
CCOC(=O)[C@]12CCC=C1N(Cc1ccc3c(c1)OCO3)C(=O)[C@H](CC(=O)NCC1CCCCC1)C2	.	-	.	.	-	.
Cc1cc(Cl)ccc1OCC(=O)OCC(=O)Nc1ccc(Cl)cn1	.	-	.	.	-	.
O=C(N/N=C/c1ccc2cccnc2c1)c1ccco1	-	-	-	-	61.2	-
O=C(Nc1ccc([N+](=O)[O-])cn1)c1ccc2c(c1)OCO2	67	-	-	-	-	-
N#Cc1ccsc1NC(=O)c1ccc(Cl)c([N+](=O)[O-])c1	91	-	94	96	-	-
COCCNC(=S)Nc1ccc2nsnc2c1	-	-	-	-	-	-
CCOc1ccccc1C=C1SC(=S)N(CC)C1=O	.	36	.	.	73	.
COc1cc2c(C#N)c(N3CCN(c4ccccc4OC)CC3)nc(N)c2c(N)n1	-	-	-	-	-	-
COc1ccc(-n2nc(C)cc2N)cc1	-	-	-	-	-	-
CC(SCc1nc2sc3c(c2c(=O)[nH]1)CCCC3)C(=O)Nc1ccccn1 (stereo unspecified)	-	-	-	-	-	.
Cc1ccc(C2NC(=O)c3ccccc3N2)c(C)c1 (stereo unspecified)	.	-	.	.	-	.
COc1ccc(C(=O)NCc2cn3cccc(C)c3n2)cc1OC	-	-	-	-	60	-
CC(C)Cc1ccc(S(=O)(=O)N2CCN(c3ccccn3)CC2)cc1	-	-	-	-	-	.
CCCNC(=O)C1(C)CCN1C(=O)Cc1ccc(C(C)(C)C)cc1 (stereo unspecified)	.	-	.	.	-	.
COC(=O)c1ccc2c(c1)C(C)(C)C(/C=C/c1ccc(O)cc1)=[N+]2C	-	-	-	-	52	-
Cc1ccnc(NC(=O)c2ccc(NS(=O)(=O)/C=C/c3ccccc3)cc2)c1	-	-	-	-	-	.

Screens as filed in PubChem BioAssay.
